This is an account of results in ChEMBL document CHEMBL4513216, “Probing the Open Global Health Chemical Diversity Library for Multistage-Active Starting Points for Next-Generation Antimalarials” (ACS Infect Dis, 2020).

Hit rate of the full screen: of about 69,000 compounds, about 8,600 (12%) showed an effect of 50% or more. Only a selection was taken, and strong results are over-represented in it overall.

The assay relates to Plasmodium berghei. Nature of the assay: Screen against P. berghei liver stage (PbLuc), transformed with Luciferase, at 10uM. The conditions noted are these: tested at 10 uM. It is filed as functional, HepG2.
Take `O=C1[C@@H]2CC[C@@H](CN(Cc3nnc(C4CC4)o3)C2)N1Cc1cscn1`: the INHIBITION was -28.4%.
For `Cc1cccc(-n2c(C)cc(C(=O)N3CCn4c(C)nnc4C3)c2C)c1`, the INHIBITION came out at 35.3%.
Consider `CC(C)(C)c1ncc(C(=O)NCCNC(=O)c2ccco2)s1`, for which the INHIBITION is -21.5%.
Consider `O=C(c1cccnc1N1CCOCC1)N1CCCC(n2cccn2)C1` (centres undefined), for which the INHIBITION is given as -62.365%.
For the molecule `CC(C)Nc1cccc(CC2CCN(C)C2)n1` (centres undefined), the INHIBITION was determined as -52.6%.
In the case of `CC(C)C(=O)N1CC[C@@H]2[C@H](CC1)N(Cc1cccnc1)CCS2(=O)=O`, the INHIBITION came out at -20.1%.
In the case of `CN(C)CCN1C(=O)CCCC12CCCN(C(=O)c1cc[nH]n1)C2` (centres undefined), the INHIBITION was 34.5%.
With `COc1cc(CNc2nc(N3CCOCC3)ns2)cc(OC)c1OC`, the INHIBITION is given as 8.05%.
`COCCN(CCN(C)C)C(=O)NC1CC1`: the INHIBITION was 7.25%.
Next, `O=C(c1cccs1)N1C[C@@H]2OCCN(CC3CCCO3)[C@@H]2C1` (some centres undefined): -17.1%; `COc1ccc2c(c1)NC(=O)C2OC(=O)CC(C)(C)C` (centres undefined): 44%; `Cc1ccsc1C(=O)N1CCc2ncc(CN(C)C)n2CC1`: 62.9%.
Take `CO[C@H]1CN(C(=O)c2cccnc2)[C@@H]2CCCO[C@H]12`: the INHIBITION is -14.7%.
`COc1ccc(C)cc1C(=O)N1CCCC(n2cncn2)C1` (centres undefined): the INHIBITION is recorded as -16%.
Consider `Cc1ccc(NC2CCN(C(=O)COc3ccccc3)CC2)nn1`, for which the INHIBITION is -29.7%.
Take `CN(C)C1CCN(C(=O)c2cc(-c3ccn(C)n3)n3ccccc23)CC1`: the INHIBITION amounted to 62.9%.
As to `CNC(=O)NCc1nn(-c2ccccc2)c2c1CCC2`, the INHIBITION is reported as 10.675%.
On to `COc1cccc(Cl)c1C(C(=O)O)N(C)Cc1nnc(C)o1` (centres undefined), for which the INHIBITION is 52.2%.
The figure for `CCC(CNC(=O)c1ccccc1Br)N1CCc2ccccc2C1` (centres undefined) is 56.4%; for `O=C(CCc1ccccc1)N1CCn2cc(CN3CCCC3)nc2C1` it is 41.4%.
In the case of `CNC(=O)CN1CC[C@H]2CN(C(=O)c3cccc(C)c3)C[C@H]2C1`, the INHIBITION amounted to 8.52%.
For the molecule `COc1ccc(C(C)NCCc2ccc(NC(C)=O)cc2)c(OC)c1` (centres undefined), the INHIBITION is 1.56%.
`COc1c(CNC2CCCc3ccccc32)c(C)nn1C` (centres undefined): the INHIBITION is 37.9%.
Regarding `Cc1noc(C)c1CC(=O)NCC(C)N1CCOCC1` (centres undefined), the INHIBITION is given as 46.1%.
In the case of `COc1ccc(C2(NC(=O)CCn3cncn3)CCCCC2)cc1`, the INHIBITION stood at 62.6%.
Next, `Cc1nc(C)n(CC2CCCN(CCOc3ccc(F)cc3)C2)n1` (centres undefined): 4.52%; `Cc1ccc(C(=O)N2CCc3c(CNc4ncccn4)cncc3C2)o1`: -66.6%.
The figure for `Cc1ncsc1CNC(=O)N(Cc1ccccc1)CC(C)(C)O` is 47.4%; for `c1ccc(CN2CCc3c(CNc4nccs4)n[nH]c3C2)nc1` it is 34.4%; for `CCc1c(C)nc2n(c1=O)CC(C(=O)Nc1sccc1C(=O)OC)CS2` (centres undefined) it is -7.25%.
The figure for `Cc1noc(CNC(=O)CN(C)c2nc3c(C)ccc(C)c3s2)n1` is 57.8%.
As for `CC(C)CC(=O)N1CCCC2(CC(C(=O)Nc3ccccc3)=NO2)C1` (centres undefined), the INHIBITION amounted to 3.58%.
As for `Cc1ccc(OCC(=O)NS(=O)(=O)c2cccnc2)cc1C`, the INHIBITION came out at 1.48%.
`CC(=O)N1CCCc2ccc(S(=O)(=O)N3CCCCC3C)cc21` (centres undefined): the INHIBITION worked out at 54.4%.
The figure for `Cc1ccc(CC(=O)N2CCC(Nc3cccnn3)CC2)s1` is -58.0025%; for `CCC[C@@H]1CN(Cc2ccccc2C#N)C[C@H]1NC(C)=O` it is 17.5%.
For `Cn1nc(Cn2cccn2)c2c1CN(C1CCOC1)C2` (centres undefined), the INHIBITION is on record as -4.02%.
Turning to `CC(C)CN1CCC2(CCN(Cc3ccoc3)CC2)C1=O`, the INHIBITION is listed as 50.7%.
Consider `CN(Cc1ccccn1)C1CCCN(Cc2noc(C3CC3)n2)C1` (centres undefined), for which the INHIBITION turned out to be 16.9%.
For the molecule `Cc1ccc(CN2CC3(CCN(C(=O)c4cscn4)C3)C2)o1`, the INHIBITION turned out to be 54.7%.
In the case of `Cc1nnc([C@@]23CCO[C@@H]2CCN(S(=O)(=O)c2ccccc2)C3)o1`, the INHIBITION stood at 61.1%.
For the molecule `CC(C)CN1CCC(c2nc3ccc(NC(C)C)cn3n2)CC1`, the INHIBITION turned out to be 30.3%.
On to `CCO[C@@H]1CC[C@H]2[C@H]1OCCN2CCOCc1ccccc1`, for which the INHIBITION was determined as 41.2%.
Consider `CN(CC(=O)NC1CC1)S(=O)(=O)c1ccc(F)cc1Cl`, for which the INHIBITION was determined as -26.8%.
Regarding `O=C(Nc1cnccn1)[C@@H]1CC[C@@H]2[C@@H](CCN2Cc2nccs2)O1`, the INHIBITION turned out to be 43.4%.
The figure for `Cc1cnc(-c2nc(NC3CCCC3)ncc2-c2onc(C)c2C)cn1` is -29.8%.
The figure for `CN1C2(CCN(Cc3ccc(F)cc3)C2)c2ccccc2S1(=O)=O` (centres undefined) is 16.9%; for `CN(C)c1cc(CNC(=O)C2COc3ccccc3O2)ccn1` (centres undefined) it is 2.45%; for `CCN1CCN(C2CCN(Cc3nc(C4CC4)no3)CC2)C1=O` it is 33.8%.
For `C/C=C(\C)CN1C[C@H](NC(=O)c2cnc(O)cn2)C[C@H]1C(=O)NCC`, the INHIBITION is on record as -7.17%.
The figure for `COCC(C)NCc1ccc2[nH]c(C)c(C)c2c1` (centres undefined) is 2.9%.
Consider `CCC(C)c1cc(C(=O)N(CC(=O)NC)c2cccc(F)c2)on1` (centres undefined), for which the INHIBITION is recorded as 3.04%.
For the molecule `O=C(c1ccc(O)nc1)N1CCc2ccc(O)cc2C1`, the INHIBITION is reported as 11.7%.
Regarding `O=C(NCCc1cccs1)[C@]12COC[C@H]1CN(C1CCOCC1)C2`, the INHIBITION is 61.1%.
